S16 viability: toxic to S16 Pmp22-F2sN Schwann cells; S16 Pmp22-F2sN Schwann cells viability, CellTiter-Glo, 24 h; Potency, µM (top dose mostly 57.5 µM), for inactives: at the top dose activity change, negative = cytotoxicity, most hits filed as cytotoxic; 0.48% of 43,000 active; also: potency is read from the fitted curve at half-maximal effect; % is scaled to controls: 0 for no effect and ±100 for the full control effect; nearly all actives have a fitted effect of over 65% in size
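Used to flag compounds lowering reporter output through toxicity, this quantitative HTS measures ATP-based CellTiter-Glo luminescence in S16 Pmp22-F2sN Schwann cells after 24 h compound exposure at 37C.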
p53null 32C tox: selectivity test: cytotoxicity in p53 null cells, permissive temperature; Potency, µM (highest dose often 46.1 µM), for the others: top-dose activity change, negative = cytotoxicity, most hits filed as cytotoxic; H1299-neo p53 null cells, ATP luminescence, 24 h, 32C; AID 903; 0.62% of 55,000 active;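 also: potency is read from the fitted curve at half-maximal effect; 0% = DMSO only and -100% = full killing by 100 µM tamoxifen; nearly all actives have a fitted effect of over 55% in size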
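H1299-neo, 600 cells/well; overnight 37C; cpd up to 46 uM, 24 h at 32C; ATPlite luminescence after 20 min RT; normalized to DMSO (0%) and tamoxifen 100 uM (100% kill); Hill-fit AC50.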
p53null 39C kill: selectivity test: cytotoxicity in p53 null cells, nonpermissive temperature | 0.97% of 55,000 active | Potency, µM (doses to about 46.1 µM), for inactives: at the top dose activity, negative = cell killing, actives largely listed as cytotoxic | AID 904 | H1299 p53-null (neo) cells, 39C, ATPlite viability, 24 h;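 also: potency is read from the fitted curve at half-maximal effect; 0% = DMSO only and -100% = full killing by 100 µM tamoxifen; nearly all actives have a fitted effect of over 50% in size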
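Concentration-response (up to 46 uM) was run for 24 h at the nonpermissive 39C on H1299-p53A138V or H1299-neo cells. ATP content was measured with ATPlite luminescence. AC50 values were Hill-modeled after normalizing between DMSO and 100 uM tamoxifen killing.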
OvCa metastasis: inhibitors of ovarian cancer cell adhesion and invasion in omental model. SKOV3ip1-GFP adhesion/invasion on 3D omental model, fluorescence. Potency, µM (highest dose often 45.8 µM), for the others: at the highest dose activity change, negative = inhibition, actives largely listed as inhibitors. 0.1% of 46,000 active;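 also: potency is read from the fitted curve at half-maximal effect; plate controls were DMSO wells for no effect and tomatine positive control wells for full effect; nearly all actives have a fitted effect of over 65% in size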
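Primary human omental fibroblast/mesothelial 3D culture pre-formed 48 h. SKOV3ip1-GFP cells added with compounds (0.36-46 umol/L), incubated 2 h RT/16 h 37 C, fixed; GFP cells quantified at 488/509 nm.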
mTORC1 inh: inhibitors of mTORC1 signaling in Tsc2-/- p53-/- MEF cells. Potency, µM (highest dose often 38.3 µM), without a hit: at the highest dose activity change, negative = inhibition, hits mostly inhibitors. 0.78% of 44,000 active. Tsc2-/- p53-/- MEF, phospho-rpS6 immunofluorescence/PI, 24 h. AID 493208;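 also: potency is read from the fitted curve at half-maximal effect; plate controls were DMSO for no effect and rapamycin for full effect; nearly all actives have a fitted effect of over 50% in size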
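Immunofluorescence of rpS6 phosphorylation in Tsc2-/-, p53-/- MEFs after 24 h compound exposure, normalized to propidium iodide signal. Activity is expressed as % positive cells, thresholded with 7.5 nM rapamycin.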
PMP22 txn prim: modulators of PMP22 gene transcription in S16 Schwann cells; S16 Pmp22-F2sN Schwann cells, FLuc/NLuc coincidence luminescence, 24 h; AID 1508649; 2% of 43,000 active; Potency, µM (highest dose often 57.5 µM), for inactives: at the highest dose activity change, negative = inhibition, most hits filed as inhibitors; active = clear falling dose curves in both reporters; inconclusive = both reporters move, but less clearly or upward; inactive = either reporter flat; the % is the NLuc reporter signal; also: potency is read from the fitted curve at half-maximal effect; % is scaled to controls: 0 for no effect and ±100 for the full control effect
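Rat S16 Pmp22-F2sN cells, 500-1,000/well in phenol red-free DMEM + 10% FBS, compound-treated 24 h (37C, 5% CO2). Luminescence: FLuc read, Stop&Glo added, NLuc read.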
NLuc sat counter: counter-screen for PMP22 expression modulators: NanoLuc inhibition, saturating substrate | shares compounds with PMP22 txn prim | Secreted NLuc enzyme (filtered S16 cell medium), Nano-Glo luminescence | Potency, µM (titrated, usually from 57.5 µM), without a hit: top-dose activity change, negative = inhibition, actives largely listed as inhibitors | 4% of 690 active | AID 1508638; also: potency is read from the fitted curve at half-maximal effect; % is scaled to controls: 0 for no effect and ±100 for the full control effect
NLuc Km ctr: NanoLuc inhibition at Km substrate, PMP22 artifact check. secreted NLuc enzyme, coelenterazine luminescence, Km conditions. Potency, µM (series often up to 57.5 µM), without a hit: at the highest dose activity change, negative = inhibition, most hits filed as inhibitors. shares compounds with PMP22 txn prim. 5% of 690 active; also: potency is read from the fitted curve at half-maximal effect; % is scaled to controls: 0 for no effect and ±100 for the full control effect
FLuc ctr PMP22: firefly luciferase enzyme inhibition artifact for PMP22 screen; shares compounds with PMP22 txn prim; purified P. pyralis FLuc, luminescence, 10 min; Potency, µM (highest dose often 57.5 µM), inactives show at the top dose activity, negative = inhibition, usual class: inhibitors; 690 tested, under 10 active; AID 1508640; also: % of control where 0% means no effect
Target sequence (P08659 whole entry, looked up): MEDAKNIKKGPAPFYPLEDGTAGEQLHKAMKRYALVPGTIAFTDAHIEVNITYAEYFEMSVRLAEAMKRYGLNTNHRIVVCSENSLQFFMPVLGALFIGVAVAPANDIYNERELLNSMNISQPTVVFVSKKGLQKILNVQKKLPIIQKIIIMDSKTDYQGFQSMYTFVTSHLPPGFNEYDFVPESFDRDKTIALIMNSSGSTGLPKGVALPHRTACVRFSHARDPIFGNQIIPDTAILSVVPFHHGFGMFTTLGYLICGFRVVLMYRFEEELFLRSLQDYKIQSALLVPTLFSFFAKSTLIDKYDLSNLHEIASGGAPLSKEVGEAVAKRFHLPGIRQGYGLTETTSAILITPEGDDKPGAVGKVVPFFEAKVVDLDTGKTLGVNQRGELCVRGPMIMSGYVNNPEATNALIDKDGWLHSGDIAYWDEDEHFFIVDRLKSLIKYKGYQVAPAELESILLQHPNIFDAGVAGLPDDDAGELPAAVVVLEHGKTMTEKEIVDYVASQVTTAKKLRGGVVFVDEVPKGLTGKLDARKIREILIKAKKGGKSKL
S16 viab conf: confirmation of cytotoxicity in S16 Pmp22-F2sN Schwann cells (luciferase reporters placed in the Pmp22 gene) | shares compounds with PMP22 txn prim | 7% of 690 active | Potency, µM (titrated, usually from 57.5 µM), without a hit: at the top dose activity change, negative = viability loss, usual class: cytotoxic | AID 1508641 | S16 Schwann cells viability, CellTiter-Glo ATP luminescence, 24 h; also: potency is read from the fitted curve at half-maximal effect; % is scaled to controls: 0 for no effect and ±100 for the full control effect
PMP22 txn conf: PMP22 transcription modulation, confirmatory | 22% of 690 active | AID 1508646 | S16 Schwann cells Pmp22-F2sN, dual luciferase, 24 h | shares compounds with PMP22 txn prim | Potency, µM (series often up to 57.5 µM), for the others: at the top dose activity change, negative = inhibition, usual class: inhibitors; active = clear falling dose curves in both reporters; inconclusive = both reporters move, but less clearly or upward; inactive = either reporter flat; the % is the FLuc reporter signal; also: potency is read from the fitted curve at half-maximal effect
PMP22 HiBiT cnf: rat PMP22 protein level modulation, confirmatory. shares compounds with PMP22 txn prim. S16 Schwann cells Pmp22-HiBiT, luminescence, 48 h. Potency, µM (titrated, usually from 27.9 µM), without a hit: at the highest dose activity change, negative = inhibition, usual class: inhibitors. 95 tested, under 10 active
Numbers without * were called inactive; i = inactive; ? = inconclusive; . = not tested or not shown. Compounds with a hit are over-represented: about 3.1% of the library has one in this group of screens. Unless noted, calls follow the shape of the dose curve; as a rule, active = well fitted curve in the direction sought with a large enough effect; inconclusive = small, poorly fitted or top-dose-only effect, or another doubt; inactive = no such curve, though single readings can be large; an effect the other way counts as inactive or inconclusive.

SMILES	S16 viability	p53null 32C tox	p53null 39C kill	OvCa metastasis	mTORC1 inh	PMP22 txn prim	NLuc sat counter	NLuc Km ctr	FLuc ctr PMP22	S16 viab conf	PMP22 txn conf	others
COc1ccc(C(=O)Nc2nc3ccc(S(C)(=O)=O)cc3s2)cc1	.	-1%	-11%	.	.	.	.	.	.	.	.
Cn1cc(CN(C(=O)Nc2ccccc2)C2CCCCC2)c2ccccc21	?	-5%	?	33%	-6%	9.5µM*	?	?	-26%	-16%	?
O=c1c2c3c(sc2n(Cc2ccccc2F)c(=O)n1-c1ccc(Cl)cc1)CCCC3	-1%	1%	-1%	i	-25%	10µM*	-7%	-2%	2%	1%	?
O=C(CCc1nnc2n(Cc3ccccc3Cl)c(=O)c3ccccc3n12)Nc1ccccc1	7%	-1%	6%	i	0%	13µM*	-7%	1%	-5%	-48%	?
COc1cccc(NC(=O)N(Cc2cn(C)c3ccccc23)C2CCCCC2)c1	?	-1%	?	-2%	-2%	10µM*	?	?	-3%	2%	?
COC(=O)C1=C(C)N=C2SCCC(=O)N2C1c1ccc(OCc2ccccc2)c(OC)c1 (stereo unspecified)	15%	3%	-11%	-5%	-1%	-7%	.	.	.	.	.
CCOC(=O)c1cc2c(=O)n3ccccc3nc2n(Cc2ccco2)c1=NC(=O)c1cccc(C)c1	?	-8%	7%	30%	-1%	?	.	.	.	.	.
COc1ccc(OC)c(NC(=O)c2c(NCc3ccc(C)o3)sc3c2CCCCC3)c1	?	27%	9%	?	?	?	.	.	.	.	.
Cc1ccc(NS(=O)(=O)c2ccc3[nH]c4c(c3c2)CCCCCC4)cc1Cl	-9%	61%	15%	?	-18%	?	.	.	.	.	.

Compound activity deposited in PubChem by National Center for Advancing Translational Sciences (NCATS).
